Reference: PubChem BioAssay (NCI)
Several values for one entry are separate records, joined by “and”; a condition that tells them apart may be missing. Equal entries are not always repeated. This is part of a sample that, as a whole, favours compounds with a hit. Of some 83,000 tested, about 20% had one in any assay.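 Treatment: one concentration, 48 hours, 96-well format. Scoring: percent growth, with anything below 10 considered active.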 Activity calls are given as the source filed them.

Experiments:
Test in all cases: NCI-60 one-dose screen, 48 h (100 = growth as untreated, 0 = no growth, -100 = all killed)
Conditions in all cases: 10 µM unless noted
SK-MEL-2 melanoma = test system: SK-MEL-2 melanoma
EKVX NSCLC = test system: EKVX NSCLC
SN12C renal = test system: SN12C renal
UO-31 renal = test system: UO-31 renal
TK-10 renal = test system: TK-10 renal
ACHN renal = test system: ACHN renal
CAKI-1 renal = test system: CAKI-1 renal
A498 renal = test system: A498 renal
HL-60(TB) leukemia = test system: HL-60(TB) leukemia
MOLT-4 leukemia = test system: MOLT-4 leukemia
SR leukemia = test system: SR leukemia
RPMI-8226 leukemia = test system: RPMI-8226 leukemia
OVCAR-8 ovarian = test system: OVCAR-8 ovarian
OVCAR-5 ovarian = test system: OVCAR-5 ovarian
OVCAR-4 ovarian = test system: OVCAR-4 ovarian
SK-OV-3 ovarian = test system: SK-OV-3 ovarian
IGROV1 ovarian = test system: IGROV1 ovarian
OVCAR-3 ovarian = test system: OVCAR-3 ovarian
HS 578T breast = test system: HS 578T breast
CCRF-CEM leukemia = test system: CCRF-CEM leukemia

Row | Structure (SMILES) | growth (SK-MEL-2 melanoma) | growth (EKVX NSCLC) | growth (SN12C renal) | growth (UO-31 renal) | growth (TK-10 renal) | growth (ACHN renal) | growth (CAKI-1 renal) | growth (A498 renal) | growth (HL-60(TB) leukemia) | growth (MOLT-4 leukemia) | growth (SR leukemia) | growth (RPMI-8226 leukemia) | growth (OVCAR-8 ovarian) | growth (OVCAR-5 ovarian) | growth (OVCAR-4 ovarian) | growth (SK-OV-3 ovarian) | growth (IGROV1 ovarian) | growth (OVCAR-3 ovarian) | growth (HS 578T breast) | growth (CCRF-CEM leukemia)
1 | O=C1CN2CCC1CC2 | 101% (inactive) | 109% (inactive) | 106% (inactive) | 84.6% (inactive) | 106% (inactive) | 101% (inactive) | 103% (inactive) | 72.2% (inactive) | 94% (inactive) | 100% (inactive) | 100% (inactive) | 109% (inactive) | 106% (inactive) | 101% (inactive) | 109% (inactive) | 105% (inactive) | 108% (inactive) | 107% (inactive) | 101% (inactive) | 
2 | CC1(C)S[C@H]2CC[C@H]3OC(=O)[C@@H]1N23 | 94.4% (inactive) | 88.4% (inactive) | 119% (inactive) | 53.9% (inactive) | 91.9% (inactive) | 114% (inactive) | 66.6% (inactive) | 93.1% (inactive) | 60.9% (inactive) | 75.1% (inactive) | 92.6% (inactive) | 79.5% (inactive) | 102% (inactive) | 91.1% (inactive) | 97.2% (inactive) | 111% (inactive) | 39.4% (inactive) | 132% (inactive) | 112% (inactive) | 
3 | C(=NC1CCCCC1)=NC1CCCCC1 | 92.8% (inactive) and 94.4% (inactive) | 41.3% (inactive) | 100% (inactive) and 82.2% (inactive) | 98% (inactive) and 76.9% (inactive) | 101% (inactive) and 104% (inactive) | 97.5% (inactive) | 91.3% (inactive) and 88.7% (inactive) | 104% (inactive) and 51.2% (inactive) | 118% (inactive) and 46.3% (inactive) |  | 89.5% (inactive) and 83.7% (inactive) | 97.6% (inactive) and 50% (inactive) | 124% (inactive) and 77.4% (inactive) | 89.7% (inactive) and 90.7% (inactive) | 107% (inactive) and 59.9% (inactive) | 109% (inactive) and 91.6% (inactive) | 108% (inactive) and 88.4% (inactive) | 117% (inactive) and 73% (inactive) | 91.8% (inactive) | 77.3% (inactive)
4 | CC(C)COC(=O)Cc1ccccc1 | 113% (inactive) | 109% (inactive) | 94.2% (inactive) | 102% (inactive) | 95.3% (inactive) | 108% (inactive) | 101% (inactive) | 81.1% (inactive) | 109% (inactive) |  | 100% (inactive) | 103% (inactive) | 110% (inactive) | 106% (inactive) | 105% (inactive) | 105% (inactive) | 109% (inactive) | 111% (inactive) | 102% (inactive) | 95.3% (inactive)
5 | Clc1ccc(COC(Cn2ccnc2)c2ccc(Cl)cc2Cl)c(Cl)c1 (stereo unspecified) | 69.7% (inactive) and 87% (inactive) | 48.6% (inactive) and 59.2% (inactive) | 53.6% (inactive) and 73.9% (inactive) | 25.8% (inactive) and 35.5% (inactive) | 62.1% (inactive) and 73.5% (inactive) | 53.8% (inactive) and 72.4% (inactive) | 29.6% (inactive) and 53.7% (inactive) | 46.1% (inactive) | -0.421% (active) and 18.6% (inactive) |  | 65% (inactive) | 41.2% (inactive) and 54.6% (inactive) | 38.4% (inactive) | 64.5% (inactive) and -11.4% (active) | 49% (inactive) and 63.2% (inactive) | 79.7% (inactive) and 91% (inactive) | 38.3% (inactive) and 22.3% (inactive) | 48.9% (inactive) and 64.2% (inactive) | 74.3% (inactive) | 51% (inactive) and 53.5% (inactive)
6 | O=C(CCCN1CCC2(CC1)C(=O)NCN2c1ccccc1)c1ccc(F)cc1 | 106% (inactive) and 78.5% (inactive) | 57.6% (inactive) and 80.6% (inactive) | 99.6% (inactive) and 84.2% (inactive) | 77.1% (inactive) and 66% (inactive) | 115% (inactive) and 99.1% (inactive) | 20.3% (inactive) | 91.6% (inactive) and 15.5% (inactive) | 50.3% (inactive) and 30.6% (inactive) | 100% (inactive) and 114% (inactive) | 58.5% (inactive) and 33% (inactive) | 99.2% (inactive) | 103% (inactive) and 74.8% (inactive) | 91.8% (inactive) and 76.1% (inactive) | -54.6% (active) | 103% (inactive) and 62.4% (inactive) | 102% (inactive) and 111% (inactive) |  | 105% (inactive) and 107% (inactive) | 97.1% (inactive) and 79.2% (inactive) | 
7 | C/C=C(/C)C(=O)O[C@H]1CC[C@@]2(C)[C@@H]3CC[C@H]4[C@]5(O)C[C@H](O)[C@@]6(O)[C@@H](CN7C[C@@H](C)CC[C@H]7[C@@]6(C)O)[C@]5(O)C[C@@]42O[C@@]13O | 0.648% (active) | 107% (inactive) | 115% (inactive) | 81% (inactive) | 125% (inactive) | 113% (inactive) | 103% (inactive) | 127% (inactive) | 128% (inactive) |  | 97.4% (inactive) | 113% (inactive) | 91.9% (inactive) | 103% (inactive) |  | 118% (inactive) | 49.3% (inactive) | 120% (inactive) | 116% (inactive) | 106% (inactive)
8 | Cc1cc[c-]cc1.Fc1c[c-]c(-c2ccccn2)c(F)c1.N#CCC[PH+](CCC#N)c1ccccc1.[Pt+2] | 59.4% (inactive) | 56.8% (inactive) | 23.9% (inactive) | 24.7% (inactive) | 106% (inactive) | 6.91% (active) | 14.8% (inactive) | 52.3% (inactive) | 2.54% (active) | 5.29% (active) | 7.03% (active) | 14.6% (inactive) | 40.7% (inactive) | 64.9% (inactive) | 42.1% (inactive) | 108% (inactive) | 30.2% (inactive) | 28.5% (inactive) | 40.6% (inactive) | 
9 | CSc1cc(/C=C(\C)[C@@H]2C[C@@H]3O[C@]3(C)CCC[C@H](C)[C@H](O)[C@@H](C)C(=O)C(C)(C)[C@@H](O)CC(=O)O2)n(CCNC(=O)OC(C)(C)C)n1 | 75.6% (inactive) | 78.3% (inactive) | 84% (inactive) | 55.5% (inactive) | 76.8% (inactive) | 77.8% (inactive) | 46.4% (inactive) | 56.6% (inactive) | 8.76% (active) |  | 37.7% (inactive) | 29.7% (inactive) | 55.5% (inactive) | 59.8% (inactive) | 82.4% (inactive) | 79.9% (inactive) | 54.4% (inactive) | 28.8% (inactive) | 75.5% (inactive) | 63.9% (inactive)
10 | CN1C2CCC1[C@@H](COC(=O)c1ccccc1)[C@@H](O)C2 (stereo partly specified) | 104% (inactive) | 104% (inactive) | 105% (inactive) | 91.8% (inactive) | 131% (inactive) | 105% (inactive) | 122% (inactive) | 144% (inactive) | 81.7% (inactive) |  | 105% (inactive) | 77.7% (inactive) | 103% (inactive) | 106% (inactive) | 103% (inactive) | 107% (inactive) |  | 111% (inactive) | 119% (inactive) | 94.3% (inactive)
11 | CC1(C)C2CCC1(CS(=O)(=O)O)C(=O)C2 (stereo unspecified) | 107% (inactive) and 106% (inactive) | 101% (inactive) and 94.6% (inactive) | 87.1% (inactive) and 111% (inactive) | 86% (inactive) and 110% (inactive) | 96% (inactive) and 87.3% (inactive) | 95.9% (inactive) and 105% (inactive) | 97.5% (inactive) and 84.5% (inactive) | 84.3% (inactive) and 96.9% (inactive) | 104% (inactive) and 80.1% (inactive) | 112% (inactive) and 110% (inactive) | 105% (inactive) and 117% (inactive) | 91.4% (inactive) | 99.7% (inactive) and 103% (inactive) | 91.9% (inactive) and 101% (inactive) |  | 98.4% (inactive) and 115% (inactive) | 86.8% (inactive) and 115% (inactive) | 102% (inactive) and 114% (inactive) |  | 
12 | S=P(SP(=S)(c1ccccc1)c1ccccc1)(c1ccccc1)c1ccccc1 | 96.6% (inactive) | 97.6% (inactive) | 97.5% (inactive) | 95.2% (inactive) | 96.8% (inactive) | 99.4% (inactive) | 97.9% (inactive) | 98.3% (inactive) | 48.5% (inactive) | 98.3% (inactive) | 93.7% (inactive) | 87.7% (inactive) | 104% (inactive) | 95.2% (inactive) | 111% (inactive) | 106% (inactive) | 119% (inactive) | 104% (inactive) | 93.8% (inactive) | 
13 | Cc1cc(N(CCCl)CCCl)ccc1C=Nc1ccc(-c2csc(-c3ccccc3)n2)cc1 | 97.2% (inactive) | 111% (inactive) | 64.4% (inactive) | 59.9% (inactive) | 113% (inactive) | 80.5% (inactive) | 32.7% (inactive) | 97.7% (inactive) | 49.1% (inactive) | 22.5% (inactive) | 31.4% (inactive) | 77.3% (inactive) | 91.3% (inactive) | 120% (inactive) | 89.6% (inactive) | 71.6% (inactive) | 93.2% (inactive) | 89.7% (inactive) | 107% (inactive) | 
14 | CCCCS(=O)(=O)Cl | 106% (inactive) | 94.8% (inactive) | 104% (inactive) | 100% (inactive) | 103% (inactive) | 110% (inactive) | 100% (inactive) | 97.9% (inactive) | 105% (inactive) |  | 104% (inactive) | 109% (inactive) | 105% (inactive) | 104% (inactive) | 97.8% (inactive) | 110% (inactive) | 116% (inactive) | 120% (inactive) | 102% (inactive) | 103% (inactive)
